# According to PubChem BioAssay (NCI):
# Compounds without any hit were thinned out: in the full panel of roughly 79,000, 15% have a hit. Values without a mark were called inactive. Calls of active or inactive are those of the source. Rule as the data show it: active = growth inhibition above about 70%; inactive = the rest.
# Tests used:
# [1] = NCI Yeast Anticancer Drug Screen. Data for the rad50 strain (AID 155);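 also: 0% = growth of vehicle-only cultures of the same strain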; conditions: S. cerevisiae rad50 strain growth inhibition, stronger effect = higher value
# Outline: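 Relative growth inhibition (compound vs vehicle) was measured in yeast with a defined repair-gene alteration.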
# [2] = NCI Yeast Anticancer Drug Screen. Data for the mec2-1 strain (AID 157); conditions: S. cerevisiae mec2-1 strain, stronger effect = higher value
# Outline: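 Growth inhibition is read against vehicle-treated controls after compound exposure of the mec2-1 yeast strain, which is defective in DNA damage repair or cell cycle control.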
# [3] = NCI Yeast Anticancer Drug Screen. Data for the sgs1 mgt1 strain (AID 161);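 also: 0% = growth of cultures given vehicle only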; conditions: S. cerevisiae sgs1 mgt1 strain, stronger effect = higher value
# Outline: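 Yeast cells carrying a defined DNA-repair defect were exposed to test compounds. Growth inhibition was measured relative to vehicle-treated controls.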
# [4] = NCI Yeast Anticancer Drug Screen. Data for the cln2 rad14 strain (AID 165);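 also: 0% = growth equal to vehicle treated cultures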; conditions: S. cerevisiae cln2 rad14 strain, stronger effect = higher value
# Outline: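 Growth inhibition, relative to vehicle-treated controls, is the read-out. The test organism is a yeast strain with defined genetic alterations, cln2 rad14.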
# [5] = NCI Yeast Anticancer Drug Screen. Data for the bub3 strain (AID 167); conditions: S. cerevisiae bub3 mutant strain, stronger effect = higher value
# Outline: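 Screening used yeast with an engineered genetic alteration affecting cell cycle control. Compound-exposed cultures were compared with vehicle cultures, and reduced growth was taken as inhibition.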
# [6] = NCI Yeast Anticancer Drug Screen. Data for the mlh1 rad18 strain (AID 175); conditions: S. cerevisiae mlh1 rad18 strain growth inhibition, stronger effect = higher value
# Outline: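 Cells of a genetically altered yeast strain, deficient in DNA damage repair, were treated with compound. Their growth was then compared with that of vehicle-treated cultures to give inhibition.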
# [7] = at 5.0 µM (retest, dose inferred, filed as 0.5)
# [8] = at 50.0 µM (retest, dose inferred, filed as 5.0)
Compound,"growth inhibition [1, 7]","growth inhibition [1, 8]",growth inhibition ([1]; at 50.0 µM),"growth inhibition [2, 7]","growth inhibition [2, 8]",growth inhibition ([2]; at 50.0 µM),"growth inhibition [3, 7]","growth inhibition [3, 8]",growth inhibition ([3]; at 50.0 µM),"growth inhibition [4, 7]","growth inhibition [4, 8]",growth inhibition ([4]; at 50.0 µM),"growth inhibition [5, 7]","growth inhibition [5, 8]",growth inhibition ([5]; at 50.0 µM),"growth inhibition [6, 7]","growth inhibition [6, 8]",growth inhibition ([6]; at 50.0 µM)
C/C=C1\SC(=S)NC1=O,25%,99% (active),98.8% (active),11%,99% (active),98.8% (active),22%,98% (active),99.2% (active),6%,98% (active),95.9% (active),9%,98% (active),98% (active),36%,99% (active),99.3% (active)
ON=C1c2ccccc2-c2ccccc21,8%,58%,54.2%,2%,21%,-3.05%,2%,30%,41.5%,-12%,-6%,-68.6%,-4%,9%,30.9%,9%,58%,71.7% (active)
Cc1c(Cl)nc(-c2ccccc2)nc1C(=O)CCl,43%,78% (active),22.1%,67%,91% (active),-0.1%,90% (active),93% (active),70.5% (active),22%,66%,9.45%,38%,86% (active),-34.3%,65%,89% (active),4.5%
CC(=O)N=C1N(/C=C2\C(=O)Oc3ccccc3C2=O)C(=O)/C(=C/c2ccco2)N1C,-12%,84% (active),97.6% (active),3%,74% (active),97.1% (active),-6%,65%,96.2% (active),-7%,24%,91% (active),-22%,76% (active),97.7% (active),-17%,61%,98.7% (active)
O=C1Nc2ccccc2NC(=O)C(=C(c2ccccc2)c2ccccc2)C1=C(c1ccccc1)c1ccccc1,95% (active),96% (active),46.9%,94% (active),97% (active),97.8% (active),96% (active),98% (active),53.1%,92% (active),96% (active),97.5% (active),95% (active),97% (active),98% (active),96% (active),96% (active),43.9%
Cn1cc(NC(=O)Nc2cc(C(=O)Nc3cc(C(=O)Nc4ccc5cc(S(=O)(=O)O)cc(S(=O)(=O)O)c5c4)n(C)c3)n(C)c2)cc1C(=O)Nc1cc(C(=O)Nc2ccc3cc(S(=O)(=O)O)cc(S(=O)(=O)O)c3c2)n(C)c1,68%,98% (active),91% (active),36%,99% (active),93.7% (active),69%,99% (active),93.5% (active),33%,99% (active),92.7% (active),44%,98% (active),92.5% (active),76% (active),98% (active),90.8% (active)
CCCC(O)C[N+](=O)[O-] (stereo not given),6%,71% (active),48.2%,-1%,6%,13.2%,-2%,9%,15.2%,-1%,1%,4.5%,-1%,4%,13.5%,0%,14%,11.8%
O=Cc1ccc(O)c2ccccc12,-3%,66%,63.2%,1%,47%,76.6% (active),-9%,85% (active),75.6% (active),1%,23%,32.8%,-1%,78% (active),48%,-5%,88% (active),64.5%
COc1ccccc1OC(=O)Oc1ccccc1OC,-1%,19%,36.6%,-3%,-3%,-11.1%,-1%,12%,9.45%,4%,4%,-37.4%,1%,9%,57.8%,-4%,-5%,50%
CC(C)C(NC(=O)/C=C\c1ccccc1)C(=O)O (stereo not given),-2%,1%,88.4% (active),1%,-6%,94.2% (active),-5%,-7%,93.5% (active),7%,-6%,95.3% (active),-3%,-1%,71.7% (active),-2%,4%,95.2% (active)
N=C(/C(=C/c1ccccc1)c1ccccc1)c1ccccc1,5%,78% (active),97.6% (active),8%,76% (active),98.8% (active),6%,98% (active),98.5% (active),-4%,97% (active),97.8% (active),25%,98% (active),98.7% (active),5%,98% (active),97.9% (active)
CCOC(=O)NC(NC(=O)OCC)C(=O)Nc1cccc2c(OC(=O)C(NC(=O)OCC)NC(=O)OCC)c(N=Nc3ccc(S(=O)(=O)Nc4nccs4)cc3)cc(N=Nc3ccc(S(=O)(=O)Nc4nccs4)cc3)c12 (tested in a mixture with another compound),94% (active),43%,78.7% (active),97% (active),59%,74.9% (active),96% (active),58%,65.8%,95% (active),70% (active),70.3% (active),95% (active),59%,61.8%,88% (active),29%,83.1% (active)
OCc1ccc(OCc2ccccc2)c(OCc2ccccc2)c1,6%,15%,88.2% (active),7%,14%,77.1% (active),-8%,47%,92.8% (active),51%,26%,80.3% (active),10%,55%,94.5% (active),0%,62%,96.5% (active)
Clc1ccc(-c2noc(CN3CCCCC3)n2)cc1,10%,38%,66%,0%,24%,15.2%,2%,62%,49.6%,-7%,21%,73.3% (active),-1%,25%,71.9% (active),-4%,24%,67.3%
CC1N=C(Cc2ccccc2)SC1C (stereo not given),-2%,81% (active),74.5% (active),-5%,85% (active),86.1% (active),0%,87% (active),86.8% (active),-9%,85% (active),88% (active),0%,83% (active),88.3% (active),-1%,84% (active),85.8% (active)
CCOC(=O)C(=CNC(=S)Nc1c(CC)cccc1C(C)(C)C)C(=O)OCC,6%,74% (active),85.2% (active),-13%,44%,75.5% (active),-2%,27%,77% (active),1%,52%,76.3% (active),-11%,58%,84.2% (active),-11%,67%,86.8% (active)
CC(C(O)c1ccccc1)[N+](=O)[O-] (stereo not given),67%,96% (active),97% (active),8%,41%,29.2%,6%,53%,55.1%,3%,63%,28.1%,1%,78% (active),39.6%,7%,74% (active),38.5%
COc1ccc2c(c1OC)C(C(Cl)(Cl)Cl)N1CCc3cc4c(cc3C1=C2)OCO4 (stereo not given),15%,54%,67.2%,7%,71% (active),74.5% (active),7%,72% (active),78.4% (active),33%,80% (active),80% (active),20%,86% (active),80.8% (active),11%,66%,62.1%
Cc1cc2cc3c(c(C(=O)O)c2o1)C(=O)c1ccc2ccccc2c1C3,15%,99% (active),98.2% (active),24%,99% (active),99.5% (active),19%,99% (active),99.5% (active),14%,99% (active),99.2% (active),14%,99% (active),99.6% (active),20%,99% (active),99.4% (active)
CC1=NN(c2nc(N)nc(C(C)Sc3cc(Cl)c(C)cc3S(N)(=O)=O)n2)C(C)(C)C1 (stereo not given),4%,18%,-51%,-1%,-24%,-25.8%,8%,1%,-10.6%,29%,-6%,40.9%,41%,26%,-17.1%,-6%,0%,2.9%
Nc1ccc2nc3c(nc2c1)C(=O)c1ccccc1-3,47%,93% (active),85.5% (active),10%,93% (active),86.5% (active),19%,88% (active),85% (active),32%,90% (active),83% (active),15%,94% (active),87.6% (active),21%,93% (active),89.5% (active)
Nc1nc2nc(I)[nH]c2c(=O)[nH]1,-4%,-4%,4.8%,-13%,-16%,-2.5%,10%,9%,-5.25%,-8%,-4%,30.3%,-7%,3%,31.6%,-9%,-2%,10.9%
N#CC1Oc2ccccc2N1C(=O)c1ccccc1 (stereo not given),2%,12%,33%,0%,7%,54.1%,-3%,-4%,36%,-6%,0%,-0.55%,-8%,48%,77.3% (active),2%,4%,64.3%
Nc1ccc(Cc2ccc(Cl)cc2)cc1,-156%,93% (active),99.2% (active),-51%,96% (active),99% (active),-66%,95% (active),99.3% (active),-60%,94% (active),97.9% (active),-66%,95% (active),98.8% (active),-129%,95% (active),99.2% (active)
CCOC(=O)/C=C(\C)Sc1cc(O)c2ccccc2c1O,-3%,22%,68.9%,-1%,28%,79.5% (active),1%,37%,72.5% (active),1%,3%,8%,-5%,15%,73% (active),-2%,53%,76.1% (active)
